Bioassay records from PubChem.
In the library only some 2.3% were active in any assay of this set; here they are far more common.
CHRM1 antagonist: human CHRM1 antagonism; AID 588852; P11229; CHO-K1 hM1, Fluo-8 calcium fluorescence, ACh EC80 antagonist; inhibition, % at 3 µM; 360,000 tested, 1.3% active;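 active = percent inhibition above its own plate's cutoff, namely the mean of that plate's compound wells plus 3 SD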;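 note: peak over basal fluorescence ratio during 140 s after agonist addition; 0% = ACh EC80 plus DMSO and 100% = DMSO alone without agonist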
Target sequence (P11229 whole entry, looked up): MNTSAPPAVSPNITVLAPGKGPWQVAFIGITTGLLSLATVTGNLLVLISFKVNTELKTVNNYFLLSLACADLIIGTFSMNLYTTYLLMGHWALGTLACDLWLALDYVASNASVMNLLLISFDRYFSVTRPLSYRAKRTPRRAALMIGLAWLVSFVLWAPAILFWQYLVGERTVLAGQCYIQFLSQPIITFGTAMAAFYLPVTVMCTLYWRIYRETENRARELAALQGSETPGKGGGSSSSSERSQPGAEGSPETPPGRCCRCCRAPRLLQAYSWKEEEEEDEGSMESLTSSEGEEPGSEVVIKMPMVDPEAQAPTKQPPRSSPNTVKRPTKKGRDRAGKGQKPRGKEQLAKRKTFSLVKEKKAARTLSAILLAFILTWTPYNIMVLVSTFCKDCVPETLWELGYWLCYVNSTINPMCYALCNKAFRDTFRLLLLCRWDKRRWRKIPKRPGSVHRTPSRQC
CHO-K1 Ca antag: counter-screen for M1 antagonists: effect in parental CHO-K1 cells | 360,000 tested, 0.6% active | ATP-induced calcium, Fluo-8 fluorescence | inhibition, % at 3 µM;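 active = inhibition above a per-plate cutoff, the plate's mean sample inhibition plus 3 SD, cut at about 24% in these data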;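 note: 0% = DMSO plus EC80 ATP and 100% = DMSO alone without ATP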
M1 PAM: human CHRM1 positive allosteric modulation. CHO-K1 hM1, Fluo-8 calcium fluorescence, ACh EC20; 0% = ACh EC20, 100% = maximal ACh. activation, % at 3 µM. P11229. AID 588819. 360,000 tested, 0.088% active; in the data active = activation above about 19%, passing the limit was not always enough
CHO-K1 Ca ag: M1 agonist counterscreen hit in parental CHO-K1 cells | Fluo-8 calcium fluorescence; scaled to maximal ATP response, vehicle zero | 360,000 tested, 0.48% active | activation, % at 3 µM; in the data active = activation above about 15%;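 note: untransfected CHO-K1 host cells lacking M1 receptor as counterscreen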
M1 ag: agonists of human M1 muscarinic receptor | P11229 | CHO-K1 hM1, Fluo-8 calcium fluorescence, agonist mode; 0% DMSO, 100% acetylcholine EC100 | activation, % at 3 µM | 360,000 tested, 0.33% active;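 active = activation above the run's mean compound activation plus 3 SD, cut at about 16% in these data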;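 note: peak over basal fluorescence ratio within a 140 s kinetic read after compound addition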
M1 PAM parental: M1 PAM counterscreen hit in parental CHO-K1 cells; activation, % at 3 µM; AID 602247; ATP EC20, Fluo-8 calcium fluorescence; 0% at ATP EC20, 100% at ATP max; 360,000 tested, 0.02% active;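 active = activation above the run cutoff, the mean activation of all test compounds plus 3 SD, cut at about 40% in these data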;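 note: peak over basal fluorescence ratio in a 140 s read after ATP addition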
Numbers without * were called inactive; . = not tested or not shown.

SMILES | CHRM1 antagonist | CHO-K1 Ca antag | M1 PAM | CHO-K1 Ca ag | M1 ag | M1 PAM parental
COc1cccc(-c2nc(CS(=O)(=O)CC(=O)NCCCN3CC(C)CC(C)C3)c(C)o2)c1 (stereo unspecified) | 41* | 2 | -19 | 0 | -6 | -12
CN1CCN(C(=O)c2ccccc2N(Cc2ccccc2)S(=O)(=O)c2ccccc2)CC1 | 3 | -8 | -7 | 1 | 28* | -7
CCOC(=O)C1(CCOc2ccccc2)CCN(Cc2nccn2CC)CC1 | 27* | -3 | -27 | 2 | -10 | 21
CCCN1C(=O)/C(=C/c2ccc(N3CCOCC3)cc2)NC1=S | 26 | 15 | -9 | 24* | 14 | 1
CC(C)CC(=O)Nc1c2c(nn1-c1cccc(Cl)c1)CS(=O)C2 (stereo unspecified) | 9 | -7 | -4 | 1 | -2 | -8
Fc1cccc(Cl)c1/C=N/n1c(-c2cccnc2)n[nH]c1=S | -3 | 1 | 12 | 2 | -8 | 5
CCN(CC)C(=O)Oc1ccc(Cl)c2cccnc12 | 2 | -9 | 4 | -1 | -3 | 4
Cn1ccnc1C1CCCCN1Cc1nc(-c2ccc(Cl)cc2)no1 (stereo unspecified) | 32* | -11 | -19 | 2 | -7 | -2
O=C1c2ccccc2C(=O)N1CC(=O)N1c2ccccc2Sc2ccc(C(F)(F)F)cc21 | 1 | 3 | 2 | 0 | -1 | -6
COc1ccc(C(C(=O)NCC2CCCO2)N(Cc2cccs2)C(=O)c2snc(C(N)=O)c2N)cc1 (stereo unspecified) | 22* | 8 | -14 | 7 | -1 | -16
COC(=O)C1C2CCC(C2)C1C(=O)OCC(=O)c1ccc(C)cc1 (stereo unspecified) | 14 | 27* | -6 | 0 | 0 | -4
COc1ccc(C2NC(=O)C(C#N)=C(S)N2c2cccc(C)c2)cc1OC (stereo unspecified) | 5 | 3 | 6 | 16* | -2 | 13
C[C@]1(CO)CCC[C@@]2(C)C1CC[C@@H](CO)[C@@H]2CCc1ccoc1 (stereo partly specified) | 4 | 30* | -3 | 14 | 8 | -4
O=C(COC(=O)C1CC1)Nc1ccc(Cl)cn1 | -2 | -2 | 7 | 1 | 0 | 0
Cc1ccc(-c2c(C(=O)N/N=C/c3ccsc3)nnn2-c2nonc2N)cc1 | -1 | -4 | 1 | 17* | 41* | 2
O=C(CN1CCCCCC1)N1c2ccccc2Sc2ccccc21 | 99* | -4 | -23 | 16* | -6 | 14
CC1=C2C3OC(=O)C(C)C3CCC2(C)C=C(Br)C1=O (stereo unspecified) | 5 | 4 | -5 | 0 | 1 | -9
C[C@@H](NC(=O)c1nc[nH]c1C(=O)N(C)Cc1ccccc1)c1ccccc1 | -4 | -16 | 5 | 0 | -4 | 4
COC(=O)c1ccc(CSc2nnc(C)n2N)o1 | -10 | -8 | 12 | 1 | -7 | 20
CCOC(=O)CN1C(=O)CCSc2ccc(Cl)cc21 | -10 | -16 | 8 | 1 | -4 | 21
COc1ccc(NC(=O)c2ccc(COc3ccccc3Br)o2)c(OC)c1 | -14 | -6 | 16 | 1 | -1 | 36
CCN(CC)CCNC(=O)c1ccc(NC(=O)c2ccc(S(=O)(=O)N3CCCCCC3)cc2)cc1 | 10 | -10 | -11 | 1 | -8 | 14
CCOC(=O)c1cnn(-c2ccccc2)c1-n1cccc1C(=O)C(=O)Nc1ccc(OC)cc1 | -37 | -7 | 19* | 0 | -1 | -6
C=CCc1cc(Cl)ccc1OCCN(C)C | 25* | -16 | -19 | 2 | -7 | 28
Cc1ccccc1CN(C)C(C)C(=O)Nc1ccccc1F (stereo unspecified) | -4 | -5 | 7 | 19* | -3 | 18
SMILES | CHRM1 antagonist | CHO-K1 Ca antag | M1 PAM | CHO-K1 Ca ag | M1 ag | M1 PAM parental
Cc1ccc(-c2nnc(N3CCN(C(=O)COc4cccc(C)c4)CC3)c3ccccc23)cc1 | 32 | -10 | -24 | 0 | -9 | 10
COc1ccc2noc3c2c1C(=O)c1ccccc1-3 | 22 | 26* | -26 | 22* | 72* | -28
COc1ccc(S(=O)(=O)N(CC(=O)Nc2ccc3c(c2)OCO3)c2ccccc2OC)cc1 | 31* | 8 | -9 | 5 | 0 | -6
CC(=O)N(c1nnc(-c2cccc(C)c2)s1)C1CCCC1 | -3 | 12 | 13 | 0 | 0 | -20
CCC(=O)N(Cc1cc(=O)[nH]c2ccccc12)c1cccc(C)c1 | 65* | -8 | -21 | 1 | -5 | 12
c1ccc(C[n+]2ccc3ccccc3c2)cc1 | 25 | 17 | -12 | 0 | -7 | -14
COc1ccc2[nH]c(=O)c(CN(CCO)S(=O)(=O)c3c(C)ccc4nsnc34)cc2c1 | 4 | 29* | 1 | 1 | -1 | -8
COc1ccccc1NC(=O)c1cc2c(=O)n(C)c3ccccc3c2n1C | 93* | -12 | -19 | 3 | -6 | -9
COc1ccc(/C=C/c2nc(-c3ccccc3)cc(=O)[nH]2)cc1 | -8 | 0 | 10 | 1 | 0 | 7
Cc1ccc(NC(=O)[C@@H]2CCCN2C(=O)c2cccs2)cc1S(=O)(=O)N1CCCCC1 | -12 | -20 | 6 | 0 | -8 | 23
CN(C)[C@H]1CCN([C@H]2CS(=O)(=O)N[C@@H]2COCc2ccccc2)C1 | -13 | 11 | 11 | 1 | -10 | 21
Cc1ccc(C(=O)CCC(=O)N2CCN(C/C=C/c3ccccc3)CC2)cc1 | -3 | 0 | -9 | 2 | 24* | 14
COc1ccc(S(=O)(=O)N2CCCC2CNC(=O)C(=O)Nc2cccc(F)c2)cc1 (stereo unspecified) | 0 | -6 | 1 | 1 | -5 | 6
Cc1ccccc1OCc1nc2ccccc2c(=O)n1NC(=O)c1ccco1 | -31 | -7 | 4 | 5 | 18* | 18
CCN(CC)CC(O)CN1c2ccccc2Sc2ccccc21 (stereo unspecified) | 51* | -2 | -26 | 4 | -8 | -8
Cc1cccc(NC(=O)CSc2nc(=O)n(CCCN3CCOCC3)c3c2CCCC3)c1 | -3 | 5 | -3 | 0 | -8 | 5
CC(C)NC(=O)c1ccc(CN2CCc3ccccc3C2)cc1 | 45* | 5 | -27 | 0 | -9 | 4
Cc1ccc([N+](=O)[O-])c(OCCN2CCCCCC2)c1 | -2 | 1 | -1 | 16* | -10 | 20
